Bioassay records from PubChem BioAssay.
This is a sample that favours compounds with a hit; in the whole collection about 28% have one here.
CYP2C9 act: human CYP2C9 activators, primary screen, biochemical, luminescence | Cytochrome P450 2C9 (Homo sapiens), P11712 | recombinant CYP2C9, luciferin-H conversion; stronger effect = higher value; factor 1 = untreated enzyme, 0 = blocked | activation factor at 5 µM | 96,000 tested, 1.4% active | AID 1024, 2008;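 active = activation factor of 2 or more for CYP2C9 at a 5 µM dose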;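 also: 0 = sulfaphenazole-blocked wells and 1 = vehicle-only wells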
CD11b adhes enh: enhancers of CD11b/CD18 adhesion to fibrinogen, primary screen, K562 cells, luminescence | 93,000 tested, 0.07% active | activation, % at 10 µM | ATPlite luminescence | Integrin beta-2 (Homo sapiens) + Integrin alpha-M (Homo sapiens), P05107+P11215;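 active = 10 µM primary screen giving 50% or more activity, confirmed by 40% or more on retest at that dose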
CYP2C19 activ: human CYP2C19 activators, primary screen, biochemical, luminescence; Cytochrome P450 2C19 (Homo sapiens), P33261; recombinant CYP2C19, luciferin-H EGE luminescence; stronger effect = higher value; 0 = fully inhibited enzyme, 1 = untreated enzyme; activation factor at 5 µM; 96,000 tested, under 10 active; AID 1025, 2008;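 active = activation factor of at least 2 at 5 µM in the primary screen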;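 also: 0 = wells with 2.5 mM tranylcypromine and 1 = vehicle-only wells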
CD11b adhes inh: inhibitors of CD11b/CD18 adhesion to fibrinogen, primary screen, K562 cells, luminescence | inhibition, % at 10 µM | ATPlite luminescence; Mn2+ added to activate the integrin | 93,000 tested, 0.54% active | Integrin beta-2 (Homo sapiens) + Integrin alpha-M (Homo sapiens), P05107+P11215 | AID 1497, 2009;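 active = primary inhibition of 50% or more at 10 µM, then 40% or more on retest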
CYP2C19 inh: blockers of cytochrome P450 2C19 activity – biochemical, luminescence, ADME assay, primary screen; P33261; CYP2C19 Supersomes, luciferin-H EGE luminescence, 30 min; inhibition, % at 5 µM; 96,000 tested, 21% active; AID 778, 2007;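 active = CYP2C19 inhibition above a set limit at 5 µM in the primary screen, cut at about 50% in these data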;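 also: plate controls were negative control wells for no effect and 2.5 mM tranylcypromine positive control for full effect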
CYP2C9 inhib: blockers of cytochrome P450 2C9 activity – biochemical, luminescence, ADME assay, primary screen. P11712. inhibition, % at 5 µM. CYP2C9 Supersomes, luciferin-H conversion. 96,000 tested, 20% active;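 active = blocking of liver enzyme CYP2C9 beyond about 50% at 5 µM, limit read from the data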
* hit, by the source's call; x = not tested or not shown.

SMILES	CYP2C9 act	CD11b adhes enh	CYP2C19 activ	CD11b adhes inh	CYP2C19 inh	CYP2C9 inhib
COc1cc2c(cc1OC)C(C(=O)N1CCN(c3ccccc3)CC1)C(c1cccs1)N(C)C2=O (stereo not given)	0.9	2	0.9	-2	12	7
Cc1nn(C)c(Oc2ccccc2)c1CCNS(=O)(=O)c1ccccc1	0.5	7	0.1	1	92*	46
CCCCCn1c(C(C)NC(=O)CCC)nc2ccccc21 (stereo not given)	0.9	2	1	-26	-1	9
Cc1ccc(CNC(=O)C2CC(c3cccc([N+](=O)[O-])c3)=NO2)cc1 (stereo not given)	1	-2	0.2	6	75*	4
CCN(CC)C(=O)CSc1nnc(-c2ccc(F)cc2)n1N	1.1	3	1	-25	-4	-6
COc1ccc(C)cc1-n1nnnc1SCc1nc2ccccc2s1	0.2	-6	0.3	8	73*	78*
S=c1[nH]nc(-c2ccco2)n1/N=C/c1ccc(Cl)cc1	x	4	x	17	x	x
CC(C)(C)C(=O)Nc1nc(C2CCCN2S(=O)(=O)c2ccc(Cl)cc2)cs1 (stereo not given)	0	-2	0	3	100*	100*
Cc1nn(-c2ccccc2)c2c1C(O)n1c(nc3ccccc31)S2 (stereo not given)	0.4	-2	0.3	18	70*	58*
CC(C)c1ccccc1NC(=O)C1CN(S(=O)(=O)c2ccccc2)CCN1S(=O)(=O)c1ccccc1 (stereo not given)	x	3	x	10	x	x
COc1ccc(C2(C(=O)N3CCCC3)CCOCC2)cc1OC	0.9	0	1	3	2	6
C=CCn1c(SCC(=O)N2CCN(c3ccccc3)CC2)nnc1-c1ccco1	0.9	-4	1	5	4	6
O=c1c2ccccc2[nH]c(=S)n1-c1cccc(S(=O)(=O)N2CCCC2)c1	x	2	x	-5	x	x
c1nnn(C23CC4CC(CC(C4)C2)C3)n1	1.1	3	1	-20	-1	-14
CCOC(=O)CCn1c(=O)c2c(nc(Br)n2Cc2ccccc2)n(C)c1=O	0.6	-3	0.4	-10	60*	41
CCc1cccc(NC(=O)CSCc2cc(=O)[nH][nH]2)c1	0.9	2	0.3	1	75*	5
O=c1c2c(C(F)(F)F)cc(C(F)(F)F)nc2[nH]n1-c1ccccc1	0.2	-2	1	18	2	84*
COc1ccc(C(=O)N=C2CCC(C#N)=C3c4cc(OC)c(OC)cc4CCN23)cc1	x	-3	x	-12	x	x
O=C1CCSc2ccc(Cl)cc2N1Cc1ccc(Cl)cc1	0.8	-2	0.8	15	20	24
CC(C)c1ccccc1OCCNS(C)(=O)=O	1.2	3	0.5	2	51*	-16
Cc1ccc(C(=O)CSc2ncn[nH]2)cc1	0.5	-5	0.5	-5	49	53*
CC1CCN(C(=O)CSc2nnc(CNC(=O)COc3ccc(Cl)cc3)o2)CC1	0.4	1	0.3	-13	67*	57*
CCn1c(=O)n(CC)c2cc(S(=O)(=O)NCCOc3ccccc3)c(C)cc21	0.3	2	0.5	0	51*	72*
CC1(C)c2ccccc2N2CCC(=O)NC21/C=C/c1ccco1 (stereo not given)	0.5	-6	0.1	-5	86*	52*
Cc1ccc2c(c1)N(CCC(=O)NCC1COc3ccccc3O1)C(=O)CO2 (stereo not given)	0.6	0	0.2	-8	76*	35
SMILES	CYP2C9 act	CD11b adhes enh	CYP2C19 activ	CD11b adhes inh	CYP2C19 inh	CYP2C9 inhib
COc1ccc(-c2nn(CC(=O)N(C)C)c(=O)c3ccccc23)cc1	0.9	-1	0.9	-38	6	11
CSc1ccccc1NC(=O)CN(C)CC(=O)Nc1ccc(Cl)cc1F	x	0	x	7	x	x
C/C(=N/NC(=O)c1sc(=S)n(C)c1C)c1ccccc1	x	-1	x	3	x	x
Cc1noc(C)c1C(=O)N1CCc2ccccc21	1.1	-2	1	0	5	-13
CCOC(=O)c1cccc(NC(=O)CSc2nc3ccccc3c(=O)n2CC)c1	0.5	-1	0.9	-36	8	51*
COc1ccccc1NS(=O)(=O)c1cccc2cccnc12	0.7	1	0.3	-20	70*	31
CCOC(=O)C1CCCN(Cc2cc(Br)ccc2OC)C1 (stereo not given)	0.4	0	0.2	-22	79*	63*
O=C(N/N=C/C1CC=CCC1)c1ccc(Cl)cc1O (stereo not given)	x	-2	x	22	x	x
COCCNC(=O)C1(C)Oc2ccccc2NC1=O (stereo not given)	0.9	-4	0.9	9	10	11
CCn1c(CNc2ccc(Cl)cc2)nnc1SCc1ccccc1	0.2	3	0.3	10	66*	77*
Cc1nnc(NC(=O)CSc2ncnc3scc(-c4ccccc4)c23)s1	0.8	x	1.1	x	-8	19
CSc1ccccc1C(=O)NCc1ccc2c(c1)OCO2	0.9	2	0.1	-1	94*	12
CC(=O)NS(=O)(=O)c1cccnc1Nc1cccc(Cl)c1	0.5	2	0.9	-6	9	50*
COc1cc(CCN2C(=O)c3cccc4cccc(c34)C2=O)c(S(=O)(=O)NCCCO)cc1OC	0.6	-1	0.3	-4	66*	38
O=C(Nc1ccc2cn[nH]c2c1)c1c(Cl)cccc1Cl	x	-1	x	-6	x	x
O=C(O)COc1ccccc1C1C2C(=O)N(c3ccc(F)cc3)C(=O)C2ON1c1ccccc1 (stereo not given)	0.5	-2	0.6	-16	38	54*
CCN(C(=O)CSc1nnnn1-c1ccccc1)c1c(N)n(Cc2ccccc2)c(=O)[nH]c1=O	x	-3	x	0	x	x
COC(=O)c1cc(S(=O)(=O)N2CCOCC2)ccc1Sc1ccccc1N	0.6	-2	0.9	4	5	37
COc1ccccc1C(=O)N1CCc2ccccc21	1.1	-4	0.8	2	19	-11
CC(C)NC(=O)C(OC(=O)c1ccccc1)C(OC(=O)c1ccccc1)C(=O)O (stereo not given)	1	x	1.1	x	-5	-2
